Results: PubChem BioAssay (NCATS)
Values joined by “and” are separate entries in the source; they are usually repeats but may differ in a detail not shown here. Identical values can stand only once. Results filed as inconclusive are left out. A call without a number means that no potency is given here. A structure can be active in one record and inactive in another. Active and inactive are the calls of the source. Unless noted, calls follow the shape of the dose curve; as a rule, active = well fitted curve in the direction sought with a large enough effect in the repeat runs; inconclusive = weak or mixed curves; inactive = no such curve, though single readings can be large; an effect the other way counts as inactive or inconclusive.

target: Cytochrome P450 2C9 (Homo sapiens) (UniProt P11712); assay: Cytochrome P450 family 2 subfamily C member 9 (CYP2C9) small molecule antagonists: luciferase biochemical (cell-free) qHTS assay (AID 1645842); conditions: P450-Glo CYP2C9 enzyme assay, luciferin luminescence; series mostly up to 57.4 µM; also: nearly all actives have a fitted effect of over 55% in size
Sequence (P11712 whole entry, looked up): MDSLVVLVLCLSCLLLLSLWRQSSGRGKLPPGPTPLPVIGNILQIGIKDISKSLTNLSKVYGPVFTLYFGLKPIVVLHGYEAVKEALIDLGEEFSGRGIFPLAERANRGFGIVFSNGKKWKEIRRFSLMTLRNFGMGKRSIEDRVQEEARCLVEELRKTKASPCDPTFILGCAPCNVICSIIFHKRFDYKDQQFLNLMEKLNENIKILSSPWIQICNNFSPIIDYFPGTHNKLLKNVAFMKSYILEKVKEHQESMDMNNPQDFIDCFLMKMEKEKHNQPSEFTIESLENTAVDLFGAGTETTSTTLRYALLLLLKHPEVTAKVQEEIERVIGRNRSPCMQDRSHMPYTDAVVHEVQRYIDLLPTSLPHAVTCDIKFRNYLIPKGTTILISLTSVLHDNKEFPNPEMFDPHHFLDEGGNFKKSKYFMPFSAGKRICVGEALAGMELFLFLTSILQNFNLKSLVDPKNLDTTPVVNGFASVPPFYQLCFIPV
Summary of the method: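 P450-Glo CYP2C9 system: proluciferin substrate with enzyme in mix containing 0.4% BSA, 10 min at room temperature, then NADPH regeneration solution added and incubated 1 h at 37C. Detection reagent stopped reaction; luminescence read after 20 min as RLU.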
Potency is read from the fitted curve at half-maximal effect.

Row | SMILES | Potency | activity change, negative = inhibition
1 | CN(C)CC/C=C1/c2ccccc2COc2ccc(CC(=O)O)cc21 | inactive | 
2 | NCCCC[C@H](N[C@@H](CCc1ccccc1)C(=O)O)C(=O)N1CCC[C@H]1C(=O)O | inactive | 
3 | CN(C)CC/C=C1\c2ccccc2Sc2ccc(Cl)cc21 | inactive | 
4 | CCCCS(=O)(=O)N[C@@H](Cc1ccc(OCCCCC2CCNCC2)cc1)C(=O)O | inactive | 
5 | OCc1ccccc1O | inactive | 
6 | CCOC(=O)[C@H](CCc1ccccc1)N[C@@H](C)C(=O)N1Cc2ccccc2C[C@H]1C(=O)O | 6.92 µM (active) and inactive | 
7 | CNC(=O)CN(CCN(CCN(CC(=O)[O-])CC(=O)NC)CC(=O)[O-])CC(=O)[O-].O.[Gd+3] | inactive | 
8 | O=c1[nH]c(=O)n([C@H]2CCCO2)cc1F | inactive | 
9 | CCOC(=O)c1cccc(N)c1 | inactive | 
10 | COc1cc2c(cc1OC)C(C(C(=O)N(CCc1ccc(OC)c(OC)c1OC)CCc1ccc(OC)c(OC)c1OC)c1ccccc1)=NCC2 (stereo not drawn) | 4.36 µM (active) | 
11 | CN(C)CCOc1ccccc1Cc1ccccc1 | inactive | 
12 | O=C1[C@H]2CCCC[C@H]2C(=O)N1CCCCN1CCN(c2nsc3ccccc23)CC1 | inactive | 
13 | O=c1ccc2ccccc2o1 | inactive | 
14 | NCCC(O)(P(=O)(O)O)P(=O)(O)O | inactive | 
15 | NC(CO)(CO)CO | inactive | 
16 | CC(C)(CO)[C@@H](O)C(=O)NCCCO | inactive | 

Row | SMILES | Potency | activity change, negative = inhibition
17 | CC1(C)O[C@@H]2C[C@H]3[C@@H]4CCC5=CC(=O)CC[C@]5(C)[C@@]4(F)[C@@H](O)C[C@]3(C)[C@]2(C(=O)CCl)O1 | 8.71 µM (active) | 
18 | COc1cc(OC)cc(OC)c1 | inactive | 
19 | CCCCCCCCCCCCCCNCCO | inactive | 
20 | CCN1CCCC1=O | inactive | 
21 | NC(CS)C(=O)O (stereo not drawn) | inactive | 
22 | CC[C@@H](CO)NCCN[C@@H](CC)CO | inactive | 
23 | C[C@H](O)C(=O)Nc1c(I)c(C(=O)NC(CO)CO)c(I)c(C(=O)NC(CO)CO)c1I | inactive | 
24 | CC(C)(C(=O)c1cccnc1)c1cccnc1 | inactive | 
25 | C[C@H]1[C@H](NC(=O)/C(=N/OC(C)(C)C(=O)O)c2csc(N)n2)C(=O)N1S(=O)(=O)O (stereo in doubt) | inactive | 
26 | COc1cc(/C=C/C(=O)O[C@H]2CC[C@]34C[C@]35CC[C@]3(C)[C@@H]([C@H](C)CCC=C(C)C)CC[C@@]3(C)[C@@H]5CC[C@H]4C2(C)C)ccc1O | inactive | 
27 | NC[C@H]1O[C@H](O[C@H]2[C@H](O)[C@@H](O[C@H]3O[C@H](CO)[C@@H](O)[C@H](N)[C@H]3O)[C@H](N)C[C@@H]2N)[C@H](N)[C@@H](O)[C@@H]1O | inactive | 
28 | Nc1ccc(/C=C/c2ccc(N)cc2S(=O)(=O)O)c(S(=O)(=O)O)c1 |  | 13.7% [at 0.91 µM] (inactive)
29 | CN1CCN(C(c2ccccc2)c2ccccc2)CC1 | inactive | 
30 | NC(=O)CC[C@@H]1NC(=O)[C@H](Cc2ccccc2)NC(=O)[C@H](Cc2ccc(O)cc2)NC(=O)CCSSC[C@@H](C(=O)N2CCC[C@H]2C(=O)N[C@@H](CCCN=C(N)N)C(=O)NCC(N)=O)NC(=O)[C@H](CC(N)=O)NC1=O | inactive | 
31 | OC(CCN1CCCCC1)(c1ccccc1)c1ccccc1 | inactive | 

system: not listed separately; assay: Primary qHTS for inhibitors of nuclear receptor binding SET domain protein 2 (NSD2) in an isogenic RCH-ACV NSD2 p.E1099K mutant (9B) (AID 1645876; active = well fitted curve in the direction sought with a large enough effect; an effect the other way counts as inactive or inconclusive; also: nearly all actives have a fitted effect of over 70% in size); conditions: RCH-ACV (leukaemia line) NSD2 E1099K (9B) viability, CellTiter-Glo, 72 h; series mostly up to 44.9 µM

Row | SMILES | Potency | outcome
32 | CN(C)CC/C=C1/c2ccccc2COc2ccc(CC(=O)O)cc21 | inactive | 
33 | NCCCC[C@H](N[C@@H](CCc1ccccc1)C(=O)O)C(=O)N1CCC[C@H]1C(=O)O | inactive | 
34 | CCCCS(=O)(=O)N[C@@H](Cc1ccc(OCCCCC2CCNCC2)cc1)C(=O)O | inactive | 
35 | OCc1ccccc1O | inactive | 
36 | CNC(=O)CN(CCN(CCN(CC(=O)[O-])CC(=O)NC)CC(=O)[O-])CC(=O)[O-].O.[Gd+3] | inactive | 
37 | O=c1[nH]c(=O)n([C@H]2CCCO2)cc1F | inactive | 
38 | CCOC(=O)c1cccc(N)c1 | inactive | 
39 | CN(C)CCOc1ccccc1Cc1ccccc1 | inactive | 
40 | O=C1[C@H]2CCCC[C@H]2C(=O)N1CCCCN1CCN(c2nsc3ccccc23)CC1 | 21.1 µM (active) | 
41 | O=c1ccc2ccccc2o1 | inactive | 
42 | NCCC(O)(P(=O)(O)O)P(=O)(O)O | inactive | 
43 | NC(CO)(CO)CO | inactive | 
44 | CC(C)(CO)[C@@H](O)C(=O)NCCCO | inactive | 
45 | CC1(C)O[C@@H]2C[C@H]3[C@@H]4CCC5=CC(=O)CC[C@]5(C)[C@@]4(F)[C@@H](O)C[C@]3(C)[C@]2(C(=O)CCl)O1 | inactive | 
46 | COc1cc(OC)cc(OC)c1 | inactive | 
47 | CCCCCCCCCCCCCCNCCO | 7.5 µM (active) | 
48 | CCN1CCCC1=O | inactive | 
49 | NC(CS)C(=O)O (stereo not drawn) | inactive | 
50 | CN(C)CCCOc1nn(Cc2ccccc2)c2ccccc12 | 9.44 µM (active) and 25.8 µM (active) | 
51 | CC[C@@H](CO)NCCN[C@@H](CC)CO | inactive | 
52 | C[C@H](O)C(=O)Nc1c(I)c(C(=O)NC(CO)CO)c(I)c(C(=O)NC(CO)CO)c1I | inactive | 
53 | C[C@H]1[C@H](NC(=O)/C(=N/OC(C)(C)C(=O)O)c2csc(N)n2)C(=O)N1S(=O)(=O)O (stereo in doubt) | inactive | 
54 | NC[C@H]1O[C@H](O[C@H]2[C@H](O)[C@@H](O[C@H]3O[C@H](CO)[C@@H](O)[C@H](N)[C@H]3O)[C@H](N)C[C@@H]2N)[C@H](N)[C@@H](O)[C@@H]1O | inactive | 
55 | Nc1ccc(/C=C/c2ccc(N)cc2S(=O)(=O)O)c(S(=O)(=O)O)c1 |  | inactive [at 0.588 µM]
56 | CN1CCN(C(c2ccccc2)c2ccccc2)CC1 | inactive | 
57 | NC(=O)CC[C@@H]1NC(=O)[C@H](Cc2ccccc2)NC(=O)[C@H](Cc2ccc(O)cc2)NC(=O)CCSSC[C@@H](C(=O)N2CCC[C@H]2C(=O)N[C@@H](CCCN=C(N)N)C(=O)NCC(N)=O)NC(=O)[C@H](CC(N)=O)NC1=O | inactive | 
58 | OC(CCN1CCCCC1)(c1ccccc1)c1ccccc1 | inactive | 
